Compound activity (PubChem BioAssay)
Rango-impB inh: prevents formation of the Rango-importin beta complex. Q14974. Rango CFP/YFP FRET sensor + importin beta, 45 min. Potency, µM (top dose mostly 92.2 µM), inactives show at the top dose inhibition of complex formation. actives 0.031% (n = 340,000). AID 540263;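 further: potency means the concentration at half of the fitted maximal effect; 0% = DMSO wells and 100% = buffer wells lacking importin beta; nearly all actives have a fitted effect of over 15% in size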
Target sequence (Q14974 whole entry, looked up): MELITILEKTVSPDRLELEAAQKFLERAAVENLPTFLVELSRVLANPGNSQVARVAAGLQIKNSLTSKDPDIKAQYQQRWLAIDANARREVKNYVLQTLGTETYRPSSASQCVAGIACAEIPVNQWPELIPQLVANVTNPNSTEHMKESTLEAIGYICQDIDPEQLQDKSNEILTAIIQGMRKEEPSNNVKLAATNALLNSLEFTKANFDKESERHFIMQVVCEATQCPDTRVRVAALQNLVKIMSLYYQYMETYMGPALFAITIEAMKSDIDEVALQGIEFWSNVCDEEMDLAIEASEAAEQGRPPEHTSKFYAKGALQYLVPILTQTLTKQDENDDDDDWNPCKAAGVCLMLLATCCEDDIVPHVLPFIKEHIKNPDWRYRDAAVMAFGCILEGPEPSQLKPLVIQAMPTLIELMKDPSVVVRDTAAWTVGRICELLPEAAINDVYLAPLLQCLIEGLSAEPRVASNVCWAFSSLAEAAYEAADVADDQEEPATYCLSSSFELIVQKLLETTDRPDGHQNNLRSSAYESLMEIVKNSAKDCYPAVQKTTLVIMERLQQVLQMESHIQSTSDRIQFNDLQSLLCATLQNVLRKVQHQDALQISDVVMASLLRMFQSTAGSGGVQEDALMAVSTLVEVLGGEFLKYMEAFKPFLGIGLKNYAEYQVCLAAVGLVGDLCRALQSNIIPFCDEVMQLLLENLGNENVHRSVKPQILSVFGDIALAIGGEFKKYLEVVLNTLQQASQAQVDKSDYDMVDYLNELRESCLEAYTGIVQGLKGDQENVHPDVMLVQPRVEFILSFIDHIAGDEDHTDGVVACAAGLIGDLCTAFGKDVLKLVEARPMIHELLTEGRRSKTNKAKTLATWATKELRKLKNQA
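FRET biosensor Rango (snurportin 1 IBB between N-terminal EYFP and C-terminal Cerulean), 50 nM in PBS/1 mM DTT/0.02% Tween-20/0.1% BSA, preincubated 5 min RT with compound; 0.125 microM importin beta added, 45 min RT, CFP/YFP FRET ratio read.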
Mm-Cpn inhibitor: inhibitors of Methanococcus maripaludis chaperonin TRiC (MmCpn); purified Mm-Cpn ATPase, ADP Transcreener TR-FRET; Potency, µM (series often up to 76.9 µM), without a hit: at the top dose activity, negative = inhibition, actives largely listed as inhibitors; actives 0.031% (n = 330,000); active means well fitted inhibition curve with a large enough effect; inconclusive means small, poorly fitted or top-dose-only effect; further: potency means the concentration at half of the fitted maximal effect; on the % scale 0 is the no-effect control and ±100 the full control effect; nearly all actives have a fitted effect of over 80% in size
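ATPase turnover read by TR-FRET ADP competition (Eu cryptate antibody/ADP-d2, 665/590 nm): 10uM ATP final, 25nM Mm-CPN final, 30 min 37degC after 10-min compound preincubation, pH 7.4 Tris/KCl/MgCl2/DTT buffer.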
CCT modulator: modulators of cytosolic chaperonin (CCT/TRiC) activity; activity change, % (test concentration not listed), hits read low; actives 0.3% (n = 360,000); purified chaperonin ATPase assay, HTRF ADP detection, 30 min; in the data active means activity change below about -30%; further: on the % scale 0 is the no-effect control and ±100 the full control effect
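Enzyme 40 or 20 nM (batch-dependent) in Tris pH 7.4/KCl/MgCl2/DTT; cpd 76 uM single point; ATP 10 uM; 30 min 37 °C; Transcreener ADP HTRF detection, 30 min RT; ratio 665/615.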
Rango release inh: inhibition of RanGTP-driven Rango-importin beta dissociation. O95149+P62826. Biochemical FRET Rango-importin beta, RanGTP-induced dissociation. Potency, µM (top dose mostly 46.1 µM), inactives show at the highest dose activity change, negative = inhibition. actives 0.071% (n = 340,000); further: potency means the concentration at half of the fitted maximal effect; % of control where 0% means no effect; nearly all actives have a fitted effect of over 45% in size
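Rango FRET biosensor (snurportin-1 IBB flanked by N-terminal EYFP and C-terminal CFP10) at 0.1 uM, with 0.25 uM importin beta in PBS, 1mM DTT, 0.02% Tween-20, 0.1% BSA. 0.6 uM Ran, 2mM GTP and 0.2 uM RCC1 were then added for 45 min at room temperature. Inhibition read as loss of FRET rise.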
Active calls of the source: *. An excerpt weighted towards active compounds, which were near 0.39% of everything screened. Unless noted, the call rests on the fitted dose curve.

Screening O=C(COC(=O)c1ccc(Cl)nc1)NCCc1ccc(F)cc1 returned Rango-impB inh -1%, Mm-Cpn inhibitor 1%, CCT modulator 1 and Rango release inh -6%.
For CC(=O)NC12CC3CC(C1)CC(C(=O)N1CCN(S(=O)(=O)c4ccccc4C#N)CC1)(C3)C2 the results were Rango-impB inh 1%, CCT modulator 0 and Rango release inh -10%.
For COC(=O)CSc1nc(C(C)C)nc2ccccc12 the results were Rango-impB inh -1%, Mm-Cpn inhibitor -9%, CCT modulator 1 and Rango release inh -9%.
`CC1(C(=O)NS(=O)(=O)c2cccc(F)c2)CCN1C(=O)c1cccc(F)c1` (stereo unspecified) gave CCT modulator -1.
`COc1ccc(OCC(=O)Nc2cccc(OC)c2)cc1` gave Rango-impB inh -1%, Mm-Cpn inhibitor 0%, CCT modulator -3 and Rango release inh 38%.
`COc1ccc(C)cc1NC(=O)COC(=O)Cc1c[nH]c2ccccc12` gave CCT modulator -6.
`O=[N+]([O-])c1ccc(-c2cnc3ccccc3n2)cc1` gave Rango-impB inh -1%, Mm-Cpn inhibitor -1%, CCT modulator -38* and Rango release inh 4%.
`COc1ccc(NC(=O)CCCCCN2C(=O)c3cccc([N+](=O)[O-])c3C2=O)c(OC)c1` gave Rango-impB inh -4%, Mm-Cpn inhibitor -2%, CCT modulator -39* and Rango release inh 11%.
Screening COCc1cc(CNC(=O)C2CCC(=O)N(Cc3ccccc3OC)C2)[nH]n1 (stereo unspecified) returned Rango-impB inh -4%, Mm-Cpn inhibitor 5%, CCT modulator 2 and Rango release inh 5%.
CC1(C)C2CCC1(C)C(OCCNCCOC(=O)Nc1ccccc1)C2 (stereo unspecified) was read as Rango-impB inh -1%, Mm-Cpn inhibitor -4%, CCT modulator -40* and Rango release inh 5%.
`Nc1nc2c(ncn2[C@@H]2O[C@H](CNCc3cnc(N4CCOCC4)s3)[C@@H](O)[C@H]2O)c(=O)[nH]1` gave CCT modulator 0.
O=S(=O)(Nc1ccccn1)c1ccc(Cl)cc1 was read as Rango-impB inh -1%, Mm-Cpn inhibitor 1%, CCT modulator 1 and Rango release inh -8%.
`O=C(COC(=O)c1cc(S(=O)(=O)N2CCOCC2)c(Cl)cc1Cl)NCc1ccco1` gave Rango-impB inh -2%, Mm-Cpn inhibitor 0%, CCT modulator -1 and Rango release inh inconclusive.
CCCN1CCC(NC(=O)CCc2nnc(-c3ccccc3)o2)CC1 was read as Rango-impB inh -5%, Mm-Cpn inhibitor 0%, CCT modulator -70* and Rango release inh -19%.
For Cc1n[nH]c(=S)n1-c1cccc(Cl)c1 the results were Rango-impB inh 4%, Mm-Cpn inhibitor 1%, CCT modulator -55* and Rango release inh 2%.
Screening CC(=NNC(=O)c1ccncc1)c1cc(Cl)ccc1Cl returned Rango-impB inh -2%, CCT modulator 0 and Rango release inh 10%.
Screening O=C(O)c1ccccc1NC(=O)C(Cc1ccccc1)N1C(=O)c2ccccc2C1=O (stereo unspecified) returned Rango-impB inh 3%, Mm-Cpn inhibitor 3%, CCT modulator -32* and Rango release inh 1%.
`Cc1cc(O)c(CN(C)C)c2c1C(=O)/C(=C/c1ccco1)O2` gave Rango-impB inh inconclusive, Mm-Cpn inhibitor -2%, CCT modulator 1 and Rango release inh 26µM*.
Screening Cc1cc(-c2ccc(C(C)C)c(S(=O)(=O)N3CCOc4ccccc43)c2)on1 returned Rango-impB inh -1%, Mm-Cpn inhibitor 0%, CCT modulator 1 and Rango release inh -12%.
Screening O=C(NCc1ccco1)c1cc(S(=O)(=O)N2CCOCC2)c(Cl)cc1Cl returned Rango-impB inh -1%, Mm-Cpn inhibitor 2%, CCT modulator -67* and Rango release inh -6%.
For COc1ccc(S(=O)(=O)N2CCC(C(=O)NN3CCCCC3)CC2)cc1 the results were CCT modulator 0.
Screening O=C(CCc1ccccc1)NCCCN1CCOCC1 returned Rango-impB inh 4%, Mm-Cpn inhibitor 1%, CCT modulator -31* and Rango release inh -9%.
Screening COc1ccc([N+](=O)[O-])cc1NC(=O)Nc1ccc(OC)c(OC)c1 returned Rango-impB inh 1%, Mm-Cpn inhibitor -3%, CCT modulator 2 and Rango release inh 4%.
For Fc1cccc(CNc2ncnc3ccc(-c4ccccc4Cl)cc23)c1 the results were Mm-Cpn inhibitor 1%.
`c1ccc(-c2nc(NCc3cccs3)c3ccccc3n2)cc1` gave Rango-impB inh 1%, Mm-Cpn inhibitor 0%, CCT modulator -48* and Rango release inh inconclusive.
Cn1nc([N+](=O)[O-])nc1N1CCOCC1 was read as Rango-impB inh 0%, Mm-Cpn inhibitor -3%, CCT modulator -44* and Rango release inh -3%.
Cc1sc2nc(-c3ccc(Br)cc3)oc(=O)c2c1C was read as Rango-impB inh 2%, Mm-Cpn inhibitor -1%, CCT modulator -38* and Rango release inh 6%.
Screening CCOC(=O)c1c(C2COc3ccccc3O2)csc1N (stereo unspecified) returned Rango-impB inh 2%, Mm-Cpn inhibitor 1%, CCT modulator -41* and Rango release inh -7%.
Screening O=C(Nc1cc(S(=O)(=O)N2CCOCC2)ccc1N1CCCC1)c1ccccc1C(F)(F)F returned Rango-impB inh 0%, CCT modulator 0 and Rango release inh 3%.
For O=C(CSc1nccn1Cc1ccco1)Nc1ccccc1 the results were Rango-impB inh 1%, Mm-Cpn inhibitor 3%, CCT modulator -4 and Rango release inh 7%.
`CC(=O)Nc1ccc(/C=C2\Sc3ccccc3C2=O)cc1` gave Rango-impB inh inconclusive, Mm-Cpn inhibitor 0%, CCT modulator -2 and Rango release inh inconclusive.
`CCc1ccc(-c2cc(C)no2)cc1S(=O)(=O)N1CC(=O)Nc2ccccc21` gave Rango-impB inh 3%, Mm-Cpn inhibitor 2%, CCT modulator -1 and Rango release inh 40%.
`C=C(C)C(=O)Nc1cccc(C2=NOC3(C2)C[C@H](C(N)=O)N(C(=O)/C=C/C)C3)c1` (stereo partly specified) gave Rango-impB inh -4%, Mm-Cpn inhibitor -5%, CCT modulator -50* and Rango release inh 0%.
For O=C(NC(=S)Nc1cc(Cl)ccc1Cl)c1ccco1 the results were CCT modulator 0.
Screening CCC(C)(C)NC(=O)C(c1ccccn1)N(C(=O)c1csnn1)c1ccc(C)cc1 (stereo unspecified) returned Rango-impB inh 0%, Mm-Cpn inhibitor -1%, CCT modulator -34* and Rango release inh 0%.
`O=C(CN1C(=O)C2C3C=CC(C3)C2C1=O)NCc1ccccc1` (stereo unspecified) gave Rango-impB inh 2%, Mm-Cpn inhibitor -2%, CCT modulator -3 and Rango release inh -8%.
For CC1CC(C)CN(C(=O)c2ccncc2)C1 (stereo unspecified) the results were Rango-impB inh -1%, Mm-Cpn inhibitor 0%, CCT modulator -38* and Rango release inh 1%.
